In PubChem BioAssay (Tox21):
Inconclusive results are not listed. Entries that show only a call come without a potency. Values without a mark were called inactive. Active and inactive are the calls of the source. Unless noted, calls follow the shape of the dose curve; as a rule, active = well fitted curve in the direction sought with a large enough effect in the repeat runs; inconclusive = weak or mixed curves; inactive = no such curve, though single readings can be large; an effect the other way counts as inactive or inconclusive.

How the values were obtained:
[1] = qHTS assay to identify aromatase inhibitors - cell viability counter screen (AID 743084);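 also: cells stimulated with testosterone during compound exposure; nearly all actives have a fitted effect of over 55% in size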
[2] = molecular target: Aryl hydrocarbon receptor (Homo sapiens) (UniProt P35869); assay: qHTS assay to identify small molecule that activate the aryl hydrocarbon receptor (AhR) signaling pathway (AID 743085);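 also: HG2L7.5c1 human HepG2 liver cells with stably integrated DRE-driven firefly reporter; series mostly up to about 70 µM; nearly all actives have a fitted effect of over 15% in size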
Aryl hydrocarbon receptor (Homo sapiens), sequence (P35869 whole entry, looked up): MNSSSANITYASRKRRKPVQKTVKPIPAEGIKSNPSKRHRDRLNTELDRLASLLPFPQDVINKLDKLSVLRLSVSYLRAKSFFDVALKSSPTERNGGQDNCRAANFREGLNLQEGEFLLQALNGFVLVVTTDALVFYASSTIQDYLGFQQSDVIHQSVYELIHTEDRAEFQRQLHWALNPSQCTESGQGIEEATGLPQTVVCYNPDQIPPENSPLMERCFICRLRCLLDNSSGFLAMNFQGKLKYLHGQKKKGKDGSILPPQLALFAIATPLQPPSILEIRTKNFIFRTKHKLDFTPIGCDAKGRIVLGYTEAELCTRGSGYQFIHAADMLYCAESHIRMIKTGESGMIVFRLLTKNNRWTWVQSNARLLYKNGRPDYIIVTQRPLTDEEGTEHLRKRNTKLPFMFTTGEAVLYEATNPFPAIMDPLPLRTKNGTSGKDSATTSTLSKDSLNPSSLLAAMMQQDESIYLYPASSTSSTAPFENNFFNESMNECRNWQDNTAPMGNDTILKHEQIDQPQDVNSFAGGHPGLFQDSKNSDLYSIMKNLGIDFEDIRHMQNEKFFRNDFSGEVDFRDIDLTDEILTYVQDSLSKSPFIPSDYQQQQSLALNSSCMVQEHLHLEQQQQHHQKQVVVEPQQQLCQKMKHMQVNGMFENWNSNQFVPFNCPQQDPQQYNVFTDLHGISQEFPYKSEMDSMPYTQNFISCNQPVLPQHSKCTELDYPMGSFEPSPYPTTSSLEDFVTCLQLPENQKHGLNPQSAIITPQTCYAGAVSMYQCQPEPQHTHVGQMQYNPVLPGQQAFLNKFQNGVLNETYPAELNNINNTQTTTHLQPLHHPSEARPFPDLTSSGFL
Outline: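 Cell line HG2L7.5c1 (human hepatoma, 20× DRE-luc). Plated, 5 h 37C, compound/DMSO added, 24 h 37C. CellTiter-Fluor 30 min 37C → fluorescence; then ONE-Glo 30 min RT → luminescence.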

[3] = qHTS assay to identify small molecule that activate the aryl hydrocarbon receptor (AhR) signaling pathway - cell viability counter screen (AID 743086);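 also: HepG2 liver cells carrying the AhR DRE luciferase reporter; series mostly up to about 70 µM; nearly all actives have a fitted effect of over 45% in size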
Outline: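 HepG2-AhR-luc (HG2L7.5c1) cells, 4000/well, treated 24 h at 37 C with compound; viability measured as CellTiter-Fluor fluorescence after 30 min in the same wells as the luciferase read.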

[4] = molecular target: Peroxisome proliferator-activated receptor gamma (Homo sapiens) (UniProt P37231); assay: qHTS assay to identify small molecule agonists of the peroxisome proliferator-activated receptor gamma (PPARg) signaling pathway (AID 743094; active = well fitted activation curve with a large enough effect in the signal ratio in the repeat runs, not every such curve was filed as active; the % refers to the signal ratio)
Peroxisome proliferator-activated receptor gamma (Homo sapiens), sequence (P37231 whole entry, looked up): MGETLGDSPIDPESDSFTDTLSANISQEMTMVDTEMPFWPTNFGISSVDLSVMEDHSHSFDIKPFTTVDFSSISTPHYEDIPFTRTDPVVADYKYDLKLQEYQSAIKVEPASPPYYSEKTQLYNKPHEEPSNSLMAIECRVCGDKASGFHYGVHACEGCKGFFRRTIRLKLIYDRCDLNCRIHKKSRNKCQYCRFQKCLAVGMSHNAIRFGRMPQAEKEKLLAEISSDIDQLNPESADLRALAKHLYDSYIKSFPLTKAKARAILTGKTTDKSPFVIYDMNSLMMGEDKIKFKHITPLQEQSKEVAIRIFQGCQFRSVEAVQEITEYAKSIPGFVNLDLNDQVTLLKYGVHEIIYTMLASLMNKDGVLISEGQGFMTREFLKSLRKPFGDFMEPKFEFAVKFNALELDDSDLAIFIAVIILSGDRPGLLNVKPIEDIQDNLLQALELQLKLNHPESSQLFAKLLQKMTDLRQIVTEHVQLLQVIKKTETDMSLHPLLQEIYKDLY
Outline: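 Agonism was assessed in a beta-lactamase reporter system, HEK293H cells with a stably integrated UAS-bla construct under PPARg control; the 17 h treatment at 37C preceded a 1 h room-temperature FRET substrate read.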

[5] = molecular target: Peroxisome proliferator-activated receptor gamma (Homo sapiens) (UniProt P37231); assay: qHTS assay to identify small molecule antagonists of the peroxisome proliferator-activated receptor gamma (PPARg) signaling pathway (AID 743191; calls by dose curve; also: series mostly up to about 63 µM; nearly all actives have a fitted effect of over 30% in size)
Outline: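 GeneBLAzer PPARg UAS-bla HEK293H cells, 5 h post-plating, exposed to compounds 17 h at 37C. LiveBLAzer B/G FRET substrate added for 1 h at room temperature; beta-lactamase reporter read by fluorescence intensity.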

[6] = qHTS assay for small molecule agonists of the antioxidant response element (ARE) signaling pathway - cell viability counter screen (AID 743203; calls by dose curve; also: nearly all actives have a fitted effect of over 55% in size)
Outline: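 ATP content via CellTiter-Glo luminescence served as the viability measure. Cells: ARE-bla HepG2, 2,000 per well. Exposure: 16 hrs, 37C/5% CO2.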

[7] = qHTS assay for small molecule activators of the heat shock response signaling pathway (AID 743210; active = well fitted activation curve with a large enough effect in the signal ratio in the repeat runs, with a control signal flat, not every such curve was filed as active; the % refers to the signal ratio;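 also: HeLa cells with beta-lactamase reporter driven by heat shock elements; series mostly up to about 63 µM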)
Outline: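 Beta-lactamase reporter read-out: FRET substrate fluorescence after 2.5 h at RT, following 5 h compound treatment at 37 C of HeLa cells carrying HSE-driven bla reporter; quantitative HTS format.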

[8] = molecular target: Bile acid receptor (Homo sapiens) (UniProt Q96RI1); assay: qHTS assay to identify small molecule agonists of the farnesoid-X-receptor (FXR) signaling pathway (AID 743220; active = well fitted activation curve with a large enough effect in the signal ratio in the repeat runs, not every such curve was filed as active; the % refers to the signal ratio; also: potency is read from the fitted curve at half-maximal effect)
Bile acid receptor (Homo sapiens), sequence (Q96RI1 whole entry, looked up): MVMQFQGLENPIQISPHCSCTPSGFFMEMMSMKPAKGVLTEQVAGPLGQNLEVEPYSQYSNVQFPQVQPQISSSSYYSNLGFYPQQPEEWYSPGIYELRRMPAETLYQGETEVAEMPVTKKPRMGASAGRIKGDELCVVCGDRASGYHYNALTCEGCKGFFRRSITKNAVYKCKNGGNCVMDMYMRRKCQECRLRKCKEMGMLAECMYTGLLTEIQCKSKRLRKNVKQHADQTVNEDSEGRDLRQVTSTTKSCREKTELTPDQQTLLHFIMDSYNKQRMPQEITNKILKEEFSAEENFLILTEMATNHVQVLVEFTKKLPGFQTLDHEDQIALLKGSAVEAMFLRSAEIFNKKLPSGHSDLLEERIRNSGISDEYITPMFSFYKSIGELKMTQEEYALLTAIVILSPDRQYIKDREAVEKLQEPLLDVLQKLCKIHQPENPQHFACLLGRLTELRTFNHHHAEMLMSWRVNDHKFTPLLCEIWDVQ
Outline: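 FXR-UAS-bla HEK 293T cells carrying a UAS-driven beta-lactamase reporter were plated for 5 h at 37C/5% CO2, then exposed to DMSO-dissolved Tox21 10K compounds for 16 h at 37C. A LiveBLAzer B/G FRET substrate was loaded for 2 h at room temperature before fluorescence reading.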

[9] = qHTS assay for small molecule activators of the heat shock response signaling pathway - cell viability counter screen (AID 743209); also: nearly all actives have a fitted effect of over 50% in size
Outline: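 Compounds dissolved in DMSO were added to overnight-plated HSE-bla HeLa cells and left 5 h at 37 C. Cell viability was quantified by luminescence using CellTiter-Glo.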

[10] = qHTS assay to identify small molecule agonists of the peroxisome proliferator-activated receptor delta (PPARd) signaling pathway - cell viability counter screen (AID 743211); also: nearly all actives have a fitted effect of over 55% in size
Outline: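 HEK293H PPARd-bla, 3000 cells/well; 5 h preincubation 37C/5% CO2; cpd in DMSO, 17 h 37C; B/G FRET substrate 2 h RT; CellTiter-Glo 30 min RT, luminescence.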

[11] = molecular target: Peroxisome proliferator-activated receptor delta (Homo sapiens) (UniProt Q03181); assay: qHTS assay to identify small molecule agonists of the peroxisome proliferator-activated receptor delta (PPARd) signaling pathway (AID 743212; calls by dose curve)
Peroxisome proliferator-activated receptor delta (Homo sapiens), sequence (Q03181 whole entry, looked up): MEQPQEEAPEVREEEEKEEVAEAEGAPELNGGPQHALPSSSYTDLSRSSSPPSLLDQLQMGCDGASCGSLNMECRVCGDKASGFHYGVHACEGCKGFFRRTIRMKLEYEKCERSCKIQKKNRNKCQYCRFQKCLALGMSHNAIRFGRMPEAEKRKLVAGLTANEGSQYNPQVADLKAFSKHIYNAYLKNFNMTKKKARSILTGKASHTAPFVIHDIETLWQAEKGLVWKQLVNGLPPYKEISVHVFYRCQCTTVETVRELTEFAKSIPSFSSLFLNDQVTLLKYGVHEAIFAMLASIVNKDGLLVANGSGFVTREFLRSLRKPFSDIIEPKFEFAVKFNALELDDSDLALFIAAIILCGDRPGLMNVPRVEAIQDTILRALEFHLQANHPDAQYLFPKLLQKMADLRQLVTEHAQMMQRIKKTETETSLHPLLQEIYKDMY
Outline: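 Read-out: beta-lactamase FRET fluorescence after 2 h room-temperature incubation with LiveBLAzer B/G substrate. Cells were HEK293H carrying a UAS-bla reporter for PPARd, treated at 37 C with DMSO-dissolved compounds.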

[12] = qHTS assay to identify small molecule antagonists of the peroxisome proliferator-activated receptor delta (PPARd) signaling pathway - cell viability counter screen (AID 743213); also: nearly all actives have a fitted effect of over 50% in size
Outline: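 Same-well viability: cells pre-incubated 5 h, dosed with compound plus 300 nM L165041, kept 17 h at 37 C, FRET substrate 2 h RT, then CellTiter-Glo 30 min RT and luminescence.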

[13] = molecular target: Peroxisome proliferator-activated receptor delta (Homo sapiens) (UniProt Q03181); assay: qHTS assay to identify small molecule antagonists of the peroxisome proliferator-activated receptor delta (PPARd) signaling pathway (AID 743215; active = well fitted inhibition curve with a large enough effect in the signal ratio in the repeat runs, not every such curve was filed as active; the % refers to the signal ratio;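 also: cells stimulated with agonist L165041 at 300 nM final during compound exposure; series mostly up to about 62 µM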)
Outline: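 Here, a reporter line (HEK293H, beta-lactamase under a UAS) measures PPARd signaling. Compounds are tested against agonist L165041 at 300 nM final concentration over 17 h at 37 C, with fluorescence read after substrate.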

[14] = qHTS assay to identify small molecule agonists of the farnesoid-X-receptor (FXR) signaling pathway - cell viability counter screen (AID 743218); also: nearly all actives have a fitted effect of over 45% in size
Outline: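 Quantitative HTS counter screen measuring ATP-based viability via CellTiter-Glo luminescence in HEK 293T cells carrying a UAS-driven beta-lactamase reporter, after 16 h compound exposure at 37 C.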

[15] = qHTS assay to identify small molecule antagonists of the farnesoid-X-receptor (FXR) signaling pathway - cell viability counter screen (AID 743221; active = well fitted cell-killing curve with a large enough effect in the repeat runs, not every such curve was filed as active; also: nearly all actives have a fitted effect of over 50% in size)
Outline: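 Luminescence from CellTiter-Glo measures cytotoxicity in GeneBLAzer FXR-UAS-bla HEK 293T cells. Cells were exposed to compounds with 50 uM chenodeoxycholic acid (final) for 16 h at 37 C, in wells also used for the reporter readout.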

[16] = molecular target: Vitamin D3 receptor (Homo sapiens) (UniProt P11473); assay: qHTS assay to identify small molecule agonists of the vitamin D receptor (VDR) signaling pathway (AID 743222; calls by dose curve)
Vitamin D3 receptor (Homo sapiens), sequence (P11473 whole entry, looked up): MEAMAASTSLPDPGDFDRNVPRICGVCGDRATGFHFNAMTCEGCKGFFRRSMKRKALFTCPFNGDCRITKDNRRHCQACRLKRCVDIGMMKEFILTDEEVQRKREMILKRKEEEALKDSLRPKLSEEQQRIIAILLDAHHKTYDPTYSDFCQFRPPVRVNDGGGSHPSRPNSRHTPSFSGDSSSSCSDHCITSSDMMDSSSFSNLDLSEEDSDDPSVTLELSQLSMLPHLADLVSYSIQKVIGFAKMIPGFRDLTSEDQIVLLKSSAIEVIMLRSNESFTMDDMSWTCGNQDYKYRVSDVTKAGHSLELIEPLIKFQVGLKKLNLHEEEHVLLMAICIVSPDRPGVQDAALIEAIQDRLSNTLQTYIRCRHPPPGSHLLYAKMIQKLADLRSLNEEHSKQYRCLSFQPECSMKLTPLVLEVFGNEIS
Outline: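 Tox21 cell reporter format: VDR-bla line, 16 h compound exposure in 5% CO2 at 37C, then fluorescence intensity after 2 h with LiveBLAzer B/G FRET substrate.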

[17] = qHTS assay to identify small molecule antagonists of the peroxisome proliferator-activated receptor gamma (PPARg) signaling pathway - cell viability counter screen (AID 743194); also: nearly all actives have a fitted effect of over 55% in size
Outline: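 Cytotoxicity counter screen in PPARg-bla HEK293H cells, same wells as reporter assay. Compounds plus 50 nM rosiglitazone (final) for 17 h at 37 C, then viability read by CellTiter-Glo luminescence.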

[18] = qHTS assay for small molecule agonists of the antioxidant response element (ARE) signaling pathway (AID 743202; active = well fitted activation curve with a large enough effect in the signal ratio in the repeat runs, not every such curve was filed as active; the % refers to the signal ratio)
Outline: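 HepG2 ARE-bla reporter line, 2,000 cells/well; 5 h preincubation 37 C/5% CO2; compound (DMSO) 16 h 37 C; B/G FRET substrate 2 h RT; fluorescence intensity.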

[19] = molecular target: Bile acid receptor (Homo sapiens) (UniProt Q96RI1); assay: qHTS assay to identify small molecule antagonists of the farnesoid-X-receptor (FXR) signaling pathway (AID 743217; active = well fitted inhibition curve with a large enough effect in the signal ratio in the repeat runs, not every such curve was filed as active; the % refers to the signal ratio)
Outline: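 Test compounds are pin-transferred onto FXR-bla HEK 293T cells, then chenodeoxycholic acid is added at 50 uM final. After 16 h at 37 °C, LiveBLAzer B/G substrate is applied for 2 h at room temperature and fluorescence read.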

[20] = molecular target: Vitamin D3 receptor (Homo sapiens) (UniProt P11473); assay: qHTS assay to identify small molecule antagonists of the vitamin D receptor (VDR) signaling pathway (AID 743223; active = well fitted inhibition curve with a large enough effect in the signal ratio in the repeat runs, not every such curve was filed as active; the % refers to the signal ratio)
Outline: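 Antagonist mode uses 1alpha,25-dihydroxyvitamin D3 at 3 nM final as stimulus. VDR-bla cells receive compounds in DMSO, incubate 16 h at 37C, then a beta-lactamase FRET substrate for 2 h at room temperature before fluorescence measurement.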

C[C@H](CCC(=O)O)[C@H]1CC[C@H]2[C@@H]3CC[C@@H]4C[C@H](O)CC[C@]4(C)[C@H]3C[C@H](O)[C@]12C
Potency [1]: inactive
Potency [2]: inactive
Potency [3]: inactive
Potency [4]: inactive
Potency [5]: inactive
Potency [6]: inactive
Potency [7]: inactive
Potency [8]: 49.1 µM (active)

NC(N)=NCCC[C@H](N)C(=O)O
Potency [1]: inactive
Potency [2]: inactive
Potency [3]: inactive
Potency [4]: inactive
ratio activity, negative = inhibition [5]: 0.163% [at 5.95 µM]
viability change, negative = cytotoxic [6]: 9.06% [at 8.36 µM]
activity change, negative = cytotoxicity [9]: 4.58% [at 5.95 µM]
activation [7]: 0.502% [at 5.95 µM]
activity change, negative = cytotoxicity [10]: 1.87% [at 5.95 µM]
activation [11]: 0.522% [at 5.95 µM]
viability change, negative = cytotoxic [12]: 2.08% [at 6.26 µM]
ratio activity, negative = inhibition [13]: -1.1% [at 6.26 µM]
viability change, negative = cytotoxic [14]: -2.05% [at 5.95 µM]
activity change, negative = cytotoxicity [15]: -8.21% [at 5.95 µM]
activation [16]: 9.36% [at 6.01 µM]

CCCCCCCCCCCC(=O)OC[C@@H](O)[C@H]1OC[C@H](OCCO)[C@H]1OCCO
Potency [1]: inactive
Potency [2]: inactive
Potency [3]: inactive
Potency [4]: inactive
Potency [5]: inactive
Potency [17]: inactive
Potency [6]: inactive
Potency [9]: inactive
Potency [11]: inactive
Potency [15]: inactive
Potency [16]: inactive

CN(C)c1ccc(CCO)cc1
Potency [1]: inactive
Potency [2]: inactive
Potency [3]: inactive
Potency [4]: inactive
Potency [5]: inactive
Potency [18]: inactive
Potency [6]: inactive
Potency [9]: inactive
Potency [7]: inactive
Potency [10]: inactive
Potency [11]: inactive
Potency [12]: inactive
Potency [13]: inactive
Potency [14]: inactive
Potency [15]: inactive
Potency [16]: inactive

CCCCNc1ccc(C(=O)OCCOCCOCCOCCOCCOCCOCCOCCOCCOC)cc1
Potency [1]: inactive
Potency [2]: inactive
Potency [3]: inactive
Potency [4]: inactive
Potency [5]: inactive
Potency [6]: inactive
Potency [9]: inactive
Potency [7]: inactive
Potency [11]: inactive
Potency [12]: inactive
Potency [19]: inactive
Potency [14]: inactive
Potency [8]: inactive
Potency [15]: inactive
Potency [16]: inactive

c1ccc(CNCCNCc2ccccc2)cc1
Potency [1]: inactive
Potency [2]: inactive
Potency [3]: inactive
Potency [4]: inactive
Potency [17]: inactive
Potency [6]: inactive
Potency [9]: inactive
Potency [7]: inactive
Potency [11]: inactive
Potency [12]: inactive
Potency [13]: inactive
Potency [14]: inactive
Potency [15]: inactive
outcome [20]: inactive

CCCn1cnc2c1c(=O)n(CCCCC(C)=O)c(=O)n2C
Potency [1]: inactive
Potency [2]: inactive
Potency [3]: inactive
Potency [4]: inactive
Potency [6]: inactive
Potency [9]: inactive
Potency [7]: inactive
Potency [10]: inactive
Potency [11]: inactive
Potency [12]: inactive
Potency [13]: inactive
Potency [19]: inactive
Potency [14]: inactive
Potency [8]: inactive
Potency [15]: inactive
Potency [16]: inactive
outcome [20]: inactive
